This is an account of results in PubChem BioAssay.

Assay [1] in a line: inhibitors of TNFa-induced NFkB p65 translocation, primary screen, imaging, HUVEC, MLSMR starter and 10KST1 sets (AID 438;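 active = inhibition above 20% together with a positive visual image hit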;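 also: compound added about 3h40 before a 20 min TNFalpha stimulation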;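 as to inhibition: signal is the nuclear over cytoplasmic p65 intensity ratio per well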). The following applies: HUVEC TNFa-induced p65 nuclear translocation; cell count: measured here: nuclei count (cytotoxicity indicator), at 2.08 µM; inhibition: at 2 µM, stronger effect = higher value, 0% TNFa-plus-vehicle, 100% no-TNFa wells.
Assay [2] can be described thus: reduction of polyQ htt aggregates in cells – imaging, exon1htt(103Q)mCFP cells, high-content imaging, primary screen (AID 483;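 active = visual image review flags a hit and inhibition of aggregation exceeds 20%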;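 also: compound exposure lasted 3 days before fixation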;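 as to nuclei count: percent of the per-plate median nuclei count of sample wells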). The following applies: exon1htt(103Q)mCFP cell line, aggregate imaging, at 2 µM; inhibition of aggregation: stronger effect = higher value; nuclei count: measured here: cell count, toxicity.
Assay [3] can be described thus: endothelial E-selectin expression blockers – imaging, HUVEC, immunofluorescence, MLSMR starter and 10KST1 sets, primary screen (AID 487;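 active = visually confirmed hit in the image check and inhibition above 20%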;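 as to inhibition: signal is fraction of cell area covered by stained E-selectin grains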;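 as to nuclei count: 100% = median nuclei count of all wells on the same plate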). Conditions: HUVEC TNFalpha-induced E-selectin immunofluorescence imaging, at 2 µM; inhibition: stronger effect = higher value; nuclei count: measured here: cell number, toxicity.
Assay [4] concerns the target Voltage-gated potassium channel subunit beta-2 (Rattus norvegicus) (UniProt P62483). As to the kind of experiment: inhibitors of rat Kvbeta2 reductase activity – biochemical, NADPH fluorescence, primary screen (AID 622;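 active = fluorescence slope higher than the sample average by over 3 SD, cut at about -0.22 in these data, passing the limit was not always enough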;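 also: slope of raw intensity against log time taken from 70 to 1610 s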). Conditions: recombinant KvBeta, 4-cyanobenzaldehyde reduction, at 10 µM, stronger effect = higher value.
Assay [5] has the same target. As to the kind of experiment: enhancers of rat Kvbeta2 NADPH turnover – biochemical, NADPH fluorescence, primary screen (AID 623;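 active = NADPH fluorescence slope more negative than the mean of all samples by about 3 SD, 99.7% confidence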;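 also: fluorescence intensity change per second fitted from 20 to 320 s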). The following applies: Recombinant KvBeta, NADPH fluorescence decrease slope, 10 min; at 10 µM; stronger effect = lower value.
Assay [6] has as its target Alpha-2C adrenergic receptor (Homo sapiens) (UniProt P18825). As to the kind of experiment: compounds altering alpha2C-coupled GIRK flux – cell-based, HEK293 alpha2C/GIRK1/2, thallium flux, primary screen (AID 624;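 active = fluorescence slope after compound addition differing from the mean of all screened samples at 99.7% confidence, in either direction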;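 also: slope of fluorescence ratio to pre-addition baseline per second over 15 to 24 s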). The following applies: thallium flux BTC fluorescence, at 10 µM, actives lie on both sides.
Assay [7] is described as follows: blockers of RIG-like receptor reporter activation – cell-based, Sendai virus stimulus, luciferase, 10K MLSCN set, TLR/RLR signaling modifier project, primary screen (AID 602276).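 Also: firefly luciferase from ISG56 promoter only with Renilla not read in this screen; 0% = Sendai virus plus DMSO and 100% = medium plus DMSO without virus.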 Conditions: HEK293 RL24 IRF3 luciferase reporter, at 10 µM, stronger effect = higher value. (In general: In a reporter assay the amount or activity of a reporter protein is the signal.)
Assay [8] is described as follows: TLR3 IRF3 reporter activation blockers – cell-based, poly I:C stimulus, luciferase, 10K MLSCN set, primary screen (AID 602277;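 active = inhibition of the reporter signal at or above 50%; inactive = inhibition below 50%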). The following applies: HEK293-TLR3 RL24 IRF3 luciferase reporter, at 10 µM, stronger effect = higher value.

Each structure is given as a SMILES string. The source made the active and inactive calls.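 The calls were made as follows, unless noted: active = inhibition at or above 50% at 10 µM; inactive = inhibition below 50%.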

Chain of Alpha-2C adrenergic receptor (Homo sapiens) (P18825 whole entry, looked up): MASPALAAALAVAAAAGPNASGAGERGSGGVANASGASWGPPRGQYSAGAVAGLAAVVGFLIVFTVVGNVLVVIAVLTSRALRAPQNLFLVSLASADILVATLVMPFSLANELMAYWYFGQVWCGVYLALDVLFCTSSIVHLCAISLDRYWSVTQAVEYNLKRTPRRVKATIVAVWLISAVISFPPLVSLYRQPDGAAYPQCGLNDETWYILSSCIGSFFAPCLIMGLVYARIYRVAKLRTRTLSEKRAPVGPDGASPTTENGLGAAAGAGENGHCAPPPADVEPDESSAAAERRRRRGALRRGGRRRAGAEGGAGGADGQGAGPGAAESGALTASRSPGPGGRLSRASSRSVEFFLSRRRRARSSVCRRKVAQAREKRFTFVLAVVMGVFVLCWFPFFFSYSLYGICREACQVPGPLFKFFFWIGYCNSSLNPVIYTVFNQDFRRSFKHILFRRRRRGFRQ
Chain of Voltage-gated potassium channel subunit beta-2 (Rattus norvegicus) (P62483 whole entry, looked up): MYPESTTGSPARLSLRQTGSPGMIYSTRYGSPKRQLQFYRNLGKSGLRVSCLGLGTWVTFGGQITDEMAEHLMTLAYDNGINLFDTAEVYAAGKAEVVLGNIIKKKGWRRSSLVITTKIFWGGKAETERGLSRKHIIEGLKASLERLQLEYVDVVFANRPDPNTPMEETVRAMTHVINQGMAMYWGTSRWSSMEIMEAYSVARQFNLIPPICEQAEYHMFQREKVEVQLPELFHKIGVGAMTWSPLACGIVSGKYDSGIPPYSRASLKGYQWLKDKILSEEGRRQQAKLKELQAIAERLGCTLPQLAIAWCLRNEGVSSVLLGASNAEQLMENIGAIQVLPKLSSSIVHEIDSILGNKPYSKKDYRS

In general, inhibition refers to the drop in the measured response relative to a control, in per cent. Regarding `CCOc1ccc(C2C(C(=O)OC)=CN(CCOC)C=C2C(=O)OC)cc1`, the cell count in assay [1] came out at 298. The inhibition in assay [1] is 6% (inactive); in assay [3], -6% (inactive); in assay [7], -9.2% (inactive); in assay [8], 7.51% (inactive). In addition, in assay [2], the inhibition of aggregation is -3.4% (inactive). Besides, the nuclei count in assay [2] turned out to be 105%; in assay [3], 110%. In assay [4], the fluorescence slope is -0.141 (inactive). In addition, the NADPH fluorescence slope in assay [5] was -8.2e-06 (inactive). The slope in assay [6] was 0.00651 (inactive).
Consider `COC(=O)Cn1c(CN2CCOCC2)nc2c1c(=O)n(C)c(=O)n2C`, for which, in assay [1], the cell count came to 666. For the same compound, the inhibition is -18.4% (inactive) in assay [1], -0.7% (inactive) in assay [3], 6.17% (inactive) in assay [7] and 32.9% (inactive) in assay [8]. For the same compound, the inhibition of aggregation in assay [2] was 6.2% (inactive). In addition, the nuclei count stood at 95.4% in assay [2] and 114% in assay [3]. Moreover, the fluorescence slope in assay [4] is -0.418 (inactive). Besides, the NADPH fluorescence slope in assay [5] was -5.7e-05 (inactive). Moreover, the slope in assay [6] is 0.00632 (inactive).
Regarding `Cc1ccc(-c2nc3cc(NC(=O)C(C)C)ccc3o2)cc1`, the cell count in assay [1] amounted to 290. Moreover, the inhibition was -6.7% (inactive) in assay [1], 29.7% (inactive) in assay [3], -10.9% (inactive) in assay [7] and -66.2% (inactive) in assay [8]. Besides, the inhibition of aggregation in assay [2] was 14.3% (inactive). For the same compound, the values for the nuclei count in assay [2] and in assay [3] were 98.3% and 87.7%, respectively. The fluorescence slope in assay [4] was -0.319 (inactive). Besides, in assay [5], the NADPH fluorescence slope is -3e-05 (inactive). The slope in assay [6] was 0.0055 (inactive).
On to `Cc1cc(C(=O)Nc2c(F)cc(F)cc2Br)no1`, for which the cell count in assay [1] was 338. Besides, the inhibition in assay [1] was -3.2% (inactive); in assay [3], -143% (inactive); in assay [7] it was 3.46% (inactive); in assay [8], -12% (inactive). In assay [2], the inhibition of aggregation is 25.8% (inactive). Also, the values for the nuclei count in assay [2] and in assay [3] were 94.4% and 103%, respectively. In assay [4], the fluorescence slope is -0.58 (inactive). Moreover, the NADPH fluorescence slope in assay [5] is 1.4e-05 (inactive). Moreover, the slope in assay [6] was 0.0051 (inactive).
In the case of `COc1ccc(CCNc2oc(Cc3cccc4ccccc34)nc2C#N)cc1OC`, the cell count in assay [1] was determined as 718. The inhibition in assay [1] was 13.9% (inactive); in assay [3] it was 24.2% (inactive); in assay [7], 17.3% (inactive); in assay [8], 6.78% (inactive). Besides, the inhibition of aggregation in assay [2] was 8.4% (inactive). Also, the nuclei count in assay [2] was 81.2%; in assay [3], 88.7%. Further, the fluorescence slope in assay [4] is -0.396 (inactive). Also, the NADPH fluorescence slope in assay [5] was -8.6e-06 (inactive). Moreover, the slope in assay [6] was 0.00516 (inactive).
Consider `O=C1CC(Sc2nnc(-c3ccccc3)o2)C(=O)N1c1ccccc1` (stereo not drawn), for which the cell count in assay [1] was found to be 677. Further, the inhibition in assay [1] was -1.1% (inactive); in assay [3] it was -12.2% (inactive); in assay [7], 4.52% (inactive); in assay [8], 3.11% (inactive). The inhibition of aggregation in assay [2] was 3.6% (inactive). The figures for the nuclei count in assay [2] and in assay [3] were 105% and 91.1%, respectively. Besides, the fluorescence slope in assay [4] is -0.404 (inactive). The NADPH fluorescence slope in assay [5] was -6.5e-05 (inactive). In assay [6], the slope is 0.00487 (inactive).
As for `O=C(CCCn1c(=S)[nH]c2cc3c(cc2c1=O)OCO3)N1CCN(c2ccccc2F)CC1`, in assay [1], the cell count turned out to be 402. For the same compound, the inhibition in assay [1] was -9.1% (inactive); in assay [3], 0.1% (inactive); in assay [7], 8.7% (inactive); in assay [8] it was -6.98% (inactive). Besides, the inhibition of aggregation in assay [2] was -7.6% (inactive). Further, the values for the nuclei count in assay [2] and in assay [3] were 99.5% and 112%, respectively. Also, the fluorescence slope in assay [4] was -0.501 (inactive). The NADPH fluorescence slope in assay [5] is -4.7e-05 (inactive). In addition, the slope in assay [6] is 0.00637 (inactive).
Turning to `CCOC(=O)C1C(=O)N(C(=O)c2ccc(OC)cc2)CC1c1ccccc1` (stereo not drawn), the cell count in assay [1] came out at 423. In addition, the inhibition in assay [1] was -7.6% (inactive); in assay [3], -39.2% (inactive); in assay [7], 12.3% (inactive); in assay [8], 22.3% (inactive). For the same compound, the inhibition of aggregation in assay [2] is -7.4% (inactive). Further, the nuclei count in assay [2] worked out at 99%; in assay [3], 128%. Further, the fluorescence slope in assay [4] was -0.384 (inactive). For the same compound, the NADPH fluorescence slope in assay [5] was -0.000151 (inactive). Further, the slope in assay [6] is 0.00629 (inactive).
For `CC(C)(C)c1ccc(-c2nnc(SCCC#N)n2C2CCCC2)cc1`, the cell count in assay [1] came out at 410. Moreover, the inhibition in assay [1] was 5.5% (inactive); in assay [3] it was -2.3% (inactive); in assay [7], -5.13% (inactive); in assay [8] it was 10.8% (inactive). The inhibition of aggregation in assay [2] was 10.8% (inactive). Besides, the nuclei count in assay [2] turned out to be 115%; in assay [3] it was 97.3%. Besides, the fluorescence slope in assay [4] was -0.483 (inactive). The NADPH fluorescence slope in assay [5] was -3e-05 (inactive). In assay [6], the slope was 0.00637 (inactive).
On to `O=C(CSc1nc2ccccc2[nH]1)c1ccc2c(c1)OCO2`, for which, in assay [1], the cell count worked out at 673. The inhibition was 2.4% (inactive) in assay [1], -2.6% (inactive) in assay [3], 18.8% (inactive) in assay [7] and -39.5% (inactive) in assay [8]. Further, the inhibition of aggregation in assay [2] is -4% (inactive). Also, the nuclei count came out at 102% in assay [2] and 100% in assay [3]. The fluorescence slope in assay [4] was -0.471 (inactive). Also, in assay [5], the NADPH fluorescence slope was -1.2e-05 (inactive). In addition, the slope in assay [6] was 0.00599 (inactive).
For the compound `Cn1c(=O)c2c(nc(CN3CCc4ccccc4C3)n2Cc2cccc(Cl)c2)n(C)c1=O`, the cell count in assay [1] stood at 646. Also, the inhibition is 8% (inactive) in assay [1], -22.8% (inactive) in assay [3], 19.5% (inactive) in assay [7] and -58.7% (inactive) in assay [8]. The inhibition of aggregation in assay [2] was 0.6% (inactive). The nuclei count in assay [2] was 102%; in assay [3], 124%. Further, in assay [4], the fluorescence slope is -0.575 (inactive). In addition, the NADPH fluorescence slope in assay [5] is -4.8e-05 (inactive). Moreover, in assay [6], the slope is 0.00753 (inactive).
Consider `COc1ccccc1N1CCN(C(=O)CSc2nc3ncnc(N)c3[nH]2)CC1`, for which the cell count in assay [1] was found to be 467. Also, the inhibition was -8.8% (inactive) in assay [1], -144% (inactive) in assay [3], 16% (inactive) in assay [7] and 23.6% (inactive) in assay [8]. Also, in assay [2], the inhibition of aggregation is -0.2% (inactive). The nuclei count in assay [2] worked out at 110%; in assay [3] it was 162%. In assay [4], the fluorescence slope is -0.52 (inactive). In assay [5], the NADPH fluorescence slope was 7.1e-06 (inactive). The slope in assay [6] was 0.00625 (inactive).
With `COc1ccccc1C(=O)Nc1ccc(N2CCN(Cc3ccccc3)CC2)cc1`, the cell count in assay [1] came to 690. For the same compound, the inhibition is 12% (inactive) in assay [1], 19.4% (inactive) in assay [3], 9.6% (inactive) in assay [7] and -11% (inactive) in assay [8]. Also, the inhibition of aggregation in assay [2] was 23.2% (inactive). The nuclei count in assay [2] was 95.9%; in assay [3], 97%. Besides, the fluorescence slope in assay [4] was -0.611 (inactive). Moreover, the NADPH fluorescence slope in assay [5] was -1.3e-06 (inactive). For the same compound, the slope in assay [6] is 0.00369 (inactive).
